# The panel holds about 83,000 compounds, 20% with a hit somewhere; the sample as a whole holds those more often.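 96-well plates, one dose, 48 hours. Percent growth reported; active if below 10.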 Unmarked numbers belong to inactive results. Active and inactive are the calls of the source.
# What was measured:
# Assay in all cases: NCI-60 one-dose screen, 48 h (100 = growth as untreated, 0 = no growth, -100 = all killed)
# Conditions in all cases: 10 µM unless noted
# SR leukemia = tested on: SR leukemia
# RPMI-8226 leukemia = tested on: RPMI-8226 leukemia
# OVCAR-8 ovarian = tested on: OVCAR-8 ovarian
# OVCAR-5 ovarian = tested on: OVCAR-5 ovarian
# OVCAR-4 ovarian = tested on: OVCAR-4 ovarian
# SK-OV-3 ovarian = tested on: SK-OV-3 ovarian
# IGROV1 ovarian = tested on: IGROV1 ovarian
# OVCAR-3 ovarian = tested on: OVCAR-3 ovarian
# HS 578T breast = tested on: HS 578T breast
# NCI/ADR-RES ovarian = tested on: NCI/ADR-RES ovarian
SMILES,growth (SR leukemia),growth (RPMI-8226 leukemia),growth (OVCAR-8 ovarian),growth (OVCAR-5 ovarian),growth (OVCAR-4 ovarian),growth (SK-OV-3 ovarian),growth (IGROV1 ovarian),growth (OVCAR-3 ovarian),growth (HS 578T breast),growth (NCI/ADR-RES ovarian)
CCOC(=O)c1c2c(n3ccc(NC(=O)CCN(CC)CC)cc13)C(=O)c1ncccc1C2=O,-2.86% (active),51.2%,57.4%,90.5%,63.8%,36.2%,47.3%,74.7%,60.8%,60.2%
Nc1cc2nc3ccccc3sc-2cc1=O,2.91% (active),45.2%,64.4%,94.2%,73.3%,90.8%,54.7%,65.2%,85.1%,81.1%
c1ccc(CSc2ncnc3nc[nH]c23)nc1,103%,124%,120%,96.6%,105%,116%,105%,104%,121%,103%
O=C1/C(=C/c2ccc(F)cc2)CN(C(=O)CCN2CCC(=NO)CC2)C/C1=C\c1ccc(F)cc1,4.41% (active),-37.6% (active),5.09% (active),-53.9% (active),-18.7% (active),-0.984% (active),-29.2% (active),-60% (active),11.4%,12.5%
COc1ccc(CN2C(=O)/C(=C\c3cc(OC)c(OC)c(OC)c3)c3cc(OC)ccc32)cc1,-31.1% (active),-35.9% (active),-43.2% (active),15%,27.2%,7.88% (active),-9.32% (active),-10.8% (active),9.55% (active),6.96% (active)
Cc1cc(Nc2nc(N3CCN(C)CC3)nc3ccccc23)n[nH]1,20.7%,87.2%,99.6%,86.7%,54.5%,25.5%,35.6%,75.8%,50.8%,122%
CC1CN(Cc2ccco2)C(=S)N(c2ccccc2)C1=O (stereo not given),91.2%,88.1%,104%,105%,97%,105%,106%,106%,101%,108%
CC[n+]1ccc2c(c1)C(=O)c1nccc3c1c-2nc1ccccc13,5.79% (active),66.2%,-11.9% (active),87.7%,-67.7% (active),-9.56% (active),17.1%,-14.6% (active),-21.8% (active),75.1%
O=C1Nc2ccccc2/C1=C/C(=N/c1nnc(-c2ccccc2)s1)c1ccccc1,-23% (active),-17.5% (active),36.8%,78.9%,59.2%,87.3%,19.7%,-20.2% (active),106%,46.2%
NC(CC(=O)O)C(=O)OCc1ccccc1 (stereo not given),107%,98.7%,101%,101%,89.6%,82.9%,105%,110%,101%,101%
CCN(CC)CCC(=O)c1ccc(OC)c2ccccc12,-6.8% (active),8.95% (active),89.6%,91.1%,98.4%,98.3%,91.6%,109%,95.9%,98.8%
COc1cccc(/C=C\C(=O)c2ccccc2)c1,47.5%,6.17% (active),81.4%,94.7%,47.4%,107%,2.47% (active),-4.31% (active),85.8%,88%
O=c1ccc2cc3ccccc3cc2[nH]1,82.1%,87.4%,105%,82%,95.1%,102%,98.2%,87.4%,50.9%,93%
O=C(O)c1ccc2c(c1Sc1ccccc1)C(=O)c1ccccc1C2=O,95.6%,106%,105%,101%,92.9%,101%,92.2%,89.6%,114%,105%
COc1cc2c(c(OC)c1OC)-c1ccc(N=NC(N)=S)c(=O)cc1[C@@H](NC(C)=O)CC2,15%,30.8%,1.13% (active),48.5%,33.5%,12.1%,5.37% (active),-52.2% (active),24.2%,82.1%
CC(=O)OCC(=O)C1CCC=CC1OC(C)=O (stereo not given),98.9%,100%,97.2%,104%,94.4%,87.9%,102%,107%,110%,100%
O=C1/C(=C/c2ccccc2)CN(CCC(=O)N2C/C(=C\c3ccccc3)C(=O)/C(=C/c3ccccc3)C2)C/C1=C\c1ccccc1,16.5%,-18.8% (active),16.9%,91%,67.8%,51.3%,70.6%,32.8%,58.1%,76.1%
CCCCCCCCCCNC(=O)CCl,51.4%,82.3%,47.8%,111%,80.3%,111%,44.1%,52.8%,84.6%,73%
CCC(=O)OCc1cccc(OC)c1,116%,84.8%,98.2%,118%,94.6%,103%,81%,107%,101%,106%
COc1cc(NCCCCN=C(N)N)c2ncccc2c1,116%,87.7%,60.8%,86.7%,-99.4% (active),88.3%,56.8%,8.54% (active),94%,104%
CC(=O)N1CC(Nc2ccc(OC(F)(F)F)cc2)=CC1=O,25.3%,21.9%,26.1%,92.6%,87.2%,31.3%,50.3%,9.26% (active),38.9%,15.4%
O=C(O)c1cccnc1Br,89.4%,112%,106%,101%,102%,94.4%,98.1%,104%,110%,99.3%
CCc1ccccc1NC(=O)c1sc2nc3c(cc2c1N)C(=O)CCC3,9.38% (active),17.8%,24.3%,33.5%,60.9%,6.9% (active),33.3%,-12.7% (active),22.6%,5.24% (active)
CC(C)[C@H]1COC(=O)N1[C@@H]1C(=O)N([C@@H](CCC(=O)N2CCN(C3CCCC3)CC2)C(=O)N[C@@H]2CCCc3ccccc32)[C@@H]1/C=C/c1cccc(Br)c1,-18.9% (active),14.6%,62.1%,88.2%,53.9%,52.7%,32%,45.1%,51.9%,53%
CC[C@H](Nc1ncnc(N)c1C(N)=O)c1nc2cccc(NCc3ccc(C(=O)NO)cc3)c2c(=O)n1-c1ccccc1,12%,51%,69.4%,95.5%,99%,91.9%,71%,73.1%,69.7%,106%
Cn1cc(-c2nc(-c3c[nH]c4ccccc34)cs2)c2cccnc21,23%,14.4%,37.9%,54.4%,45.5%,38.7%,44.5%,7.04% (active),38.6%,20.4%
Cc1ccc2c(c1)C(=O)c1c-2c(OCCCN(C)C)nc2ccccc12,-27.5% (active),-16.3% (active),17.2%,51.6%,27.3%,60.3%,3.1% (active),55%,35.3%,25.1%

# Source: PubChem BioAssay (NCI)
